The record followed here is PubChem BioAssay (NCI).

Compounds without any hit were thinned out: in the full panel of roughly 83,000, 20% have a hit.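 In brief: 96-well plates, 48 h treatment, single concentration, percent growth endpoint.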 Active and inactive are the calls of the source. The calls were made as follows: active = growth percent below 10; inactive = the rest.

The assay deals with SK-MEL-2 melanoma. Description: NCI-60 one-dose screen, 48 h (100 = growth as untreated, 0 = no growth, -100 = all killed). The settings on record: 10 µM unless noted.
With `O=C(O)c1nn(-c2ccc(Cl)cc2)nc1N1CCCC1`, the growth was 102% (inactive).
Consider `COCCNC(=O)Cc1cc(-c2ccc(Cl)cc2)n(-c2ccccc2)c1C`, for which the growth is 90.7% (inactive).
Turning to `O=C(Nc1ccc(Oc2cccc(F)c2)c(Cl)c1)c1cnccn1`, the growth is 37.7% (inactive).
To `CC(=O)[C@H]1CC[C@]2(C)[C@@H]1CC[C@@H]1[C@@]3(C)C/C(=C/c4cccnc4)C(=O)C(C)(C)[C@@H]3CC[C@]12C` belongs 85.3% (inactive); to `C=C(C)Cn1c(SCC(=O)c2cccs2)nc2sc3c(c2c1=O)CCCC3`, 92.3% (inactive); to `Cc1ccc(C(=O)Nc2ccc(CN3CCN(C)CC3)c(C(F)(F)F)c2)cc1C#Cc1cnc(N)c2ccccc12`, -26.6% (active).
For the molecule `COc1cc(C2CC(c3cccc(Nc4ccncc4)c3)=Nc3c(N)ncnc3N2)cc(OC)c1OC` (stereo not given), the growth is 92.6% (inactive).
To `CO[C@]12C=C/C(=C(/C(=O)OCc3cccnc3)C(=O)CCCCCCCC[C@]3(OC)C=C/C(=C(/C(=O)OCc4cccnc4)C(=O)CCCCCCCC1)O3)O2` belongs -44.8% (active).
Turning to `CCOC(=O)CSc1nc2sc3c(c2c(=O)n1-c1ccccc1)CCCCC3`, the growth is 103% (inactive).
As for `CN1CCN(Cc2ccc(NC(=O)c3cncc(C#Cc4cnc(N)c5ccc(C#N)cc45)c3)cc2C(F)(F)F)CC1`, the growth was -62% (active).
For the molecule `CCOC(=O)C1=C(c2ccccc2)N=C2SC=C(c3cccc([N+](=O)[O-])c3)N2C1c1ccc(O)cc1` (stereo not given), the growth was 96.7% (inactive).
To `CCn1c2ccccc2c2cc(C(O)c3cccc4ncccc34)ccc21` (stereo not given) belongs 51.5% (inactive).
To `Cc1c(Cl)cccc1NC(=O)c1sc2nc3c(cc2c1N)CCCC3` belongs 22.1% (inactive); to `O=C(/C=C/c1ccco1)Nc1ncc(Cc2ccc(F)cc2)s1`, 48.8% (inactive); to `COc1nc2ccccc2cc1/C=[N+](\[O-])c1ccccc1`, 87.8% (inactive).
Regarding `COc1ccc(-c2ccc(-c3ccc(C(=N)N)o3)o2)cc1`, the growth was 54% (inactive).
As for `C=C(C[n+]1ccccc1)[C@@H]1CC[C@]2(C(=O)OC)CC[C@]3(C)[C@H](CC[C@@H]4[C@@]5(C)CCC(=O)C(C)(C)[C@@H]5CC[C@]43C)[C@@H]12`, the growth was 89% (inactive).
In the case of `COc1cccc(C(=O)Nc2cccc(NC(=O)c3ccccn3)c2)c1`, the growth was 108% (inactive).
Regarding `N#CC1=C(N)Oc2c(ccc3cccnc23)C1c1ccccc1` (stereo not given), the growth was 43.2% (inactive).
With `COc1ccc(C2=NN(C=O)C(c3ccc(Oc4nc5c(c(=O)n(C)c(=O)n5C)n4C)c(OC)c3)C2)cc1` (stereo not given), the growth was 100% (inactive).
In the case of `CCCS(=O)(=O)Nc1cccc(Nc2ncnc3cc(NC(=O)CCl)ccc23)c1Cl`, the growth is -32.1% (active).
For `Cn1cc(-c2csc(-c3cn(C)c4ccc(F)cc34)n2)c2cnccc21`, the growth is 88.9% (inactive).
Regarding `C=C(C)[C@@H]1CC[C@]2(C(=O)NC(C)=O)CC[C@]3(C)[C@H](CC[C@@H]4[C@@]5(C)CCCNC(C)(C)[C@@H]5CC[C@]43C)[C@@H]12`, the growth was -34.6% (active).
On to `COc1cccc(CNc2nnc(C)c(C)n2)c1O`, for which the growth is 106% (inactive).
With `O=C(/C=C/c1ccc(Cl)cc1)c1ccc(-n2cc(CN3CCN(c4cc5c(cc4F)c(=O)c(C(=O)O)cn5C4CC4)CC3)nn2)cc1`, the growth is 99.1% (inactive).
The same measure for `COc1cccc2cc(N(C)c3nc(C)nc4c3CCC4)ccc12`: 41% (inactive); for `O=C(O)CCCN1C(=O)CSC1=S`: 104% (inactive).
Regarding `Cc1c2cnccc2c(C)c2c1c1cc(C(=O)O)ccc1n2C`, the growth is -65.5% (active).
In the case of `C=C1C(=O)O[C@H]2[C@H]1CC/C(CNC(=O)/C=C/c1cc(OC)c(OC)c(OC)c1)=C\CC[C@@]1(C)O[C@@H]21`, the growth was 3.52% (active).
As to `Cc1nc2ccccc2c(/C=C/c2ccc(Br)cc2)c1C(=O)/C=C/c1ccccc1`, the growth is -4.28% (active).
With `CC(=O)O[C@H]1C[C@@]2(C)[C@@H](C[C@@H](O)[C@H]3[C@@]4(C)CC[C@H](N5CCCC5)[C@@H](C)[C@@H]4CC[C@@]32C)/C1=C(\CCC=C(C)C)C(=O)O`, the growth was 100% (inactive).
For the molecule `O=C(O)c1cc2ccccc2s1`, the growth is 127% (inactive).
For the molecule `CC(=O)OCCOc1cc(Cl)c(Cl)cc1Cl`, the growth was 89.9% (inactive).
`CCN1CCN(c2nc(NNC(=O)c3ccc(OC)cc3)nc(N3CCN(C(c4ccccc4)c4ccccc4)CC3)n2)CC1`: the growth was 78% (inactive).
The same measure for `Cc1cc(=O)oc2cc(Oc3nc(-c4ccccc4)cn4c(-c5ccccc5)cnc34)ccc12`: 51.9% (inactive); for `CN(Cc1ccccc1)c1nc(Cl)c(C2CC(c3ccc(Cl)cc3)=NN2c2cc(Cl)cc(Cl)c2)s1` (stereo not given): 104% (inactive); for `COC(=O)c1c(C)nc(C)c2c1C(=O)C(Br)=C(NCCCCO)C2=O`: 64.7% (inactive).
Turning to `COc1cc(/C=C/c2cc(/C=C/c3ccc(O)c(OC)c3)n(C(=O)Nc3ccc(C)cc3C)n2)ccc1O`, the growth is -27.2% (active).
To `Cc1cc2nc(C(Cl)Cl)nc(-c3ccccc3)n2n1` belongs 110% (inactive); to `CN1C(=O)N(C)C2C1NN=c1s/c(=C\c3ccccc3F)c(=O)n12` (stereo not given), 42.5% (inactive).
